# Source: PubChem BioAssay (National Center for Advancing Translational Sciences (NCATS))
# KB-V1 cytotox = kills drug-selected multidrug resistant KB-V1 cells. KB-V1 MDR cells viability, CellTiter-Glo, 72 h. Potency, µM (titrated, usually from 46.1 µM), actives largely listed as cytotoxic. 3.4% of 400,000 active. AID 1347076; further: nearly all actives have a fitted effect of over 60% in size
#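 KB-V1 MDR subline cells in DMEM (phenol-red free, 10% FBS) exposed to compounds in qHTS concentration series for 72 h at 37 degrees C. Viability read by CellTiter-Glo luminescence; concentration-effect curves fitted after normalization and correction.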
# HT1080NT lethal = kills 2HG-producing HT-1080-NT fibrosarcoma cells. 1.6% of 360,000 active. Potency, µM (titrated, usually from 46.1 µM), without a hit: top-dose activity, negative = less viability, most hits filed as cytotoxic. HT-1080-NT fibrosarcoma viability, CellTiter-Glo ATP luminescence, 48 h;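 further: NT is the 2HG producing partner of a matched IDH1 knockdown line; 0% = DMSO-treated cells and -100% = media-only wells without cells; nearly all actives have a fitted effect of over 55% in size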
#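 Viability by CellTiter-Glo luminescence after 48 h compound exposure at 37C of HT-1080-NT cells (750/well, RPMI, 5% FBS). % activity scaled between DMSO wells and medium-only wells, then curve-fitted and categorized by curve class.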
# TDP1 cell noCPT = qHTS for Inhibitors of human tyrosyl-DNA phosphodiesterase 1 (TDP1): qHTS in cells in absence of CPT; DT40 Tdp1-/- hTDP1 cells, no CPT, ATP luminescence, 48 h; Potency, µM (doses to about 46.2 µM), without a hit: at the top dose activity change, negative = growth inhibition, hits mostly inhibitors; 15% of 420,000 active; AID 686978, 2013; further: nearly all actives have a fitted effect of over 55% in size
#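 Stably hTDP1-transfected Tdp1-null chicken DT40 cells were treated with library compounds minus camptothecin and grown for at least 48 hr at 37 °C, after which cellular ATP was quantified by luminescence.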
# DT40 TDP1 CPT = DT40-hTDP1 cell growth loss with CPT; chicken DT40 Tdp1-/-;hTDP1 cells + 20 nM CPT, ATP luminescence, 48 h; Potency, µM (doses to about 46.2 µM), for the others: top-dose activity change, negative = growth inhibition, most hits filed as inhibitors; 12% of 420,000 active; further: nearly all actives have a fitted effect of over 55% in size
#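 Cell growth measured by CellTiter-Glo luminescence after a minimum 48 h, 37 C compound exposure with 20 nM CPT in Tdp1-knockout DT40 cells stably expressing hTDP1, seeded 400/well; qHTS titration format.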
# HT1080 IDH1KD tx = kills HT-1080 cells with IDH1 knockdown. Potency, µM (highest dose often 46.1 µM), inactives show at the highest dose activity, negative = toxicity, usual class: cytotoxic. 2% of 360,000 active. AID 686971. HT-1080 IDH1 knockdown viability, ATP luminescence, 48 h;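 further: 0% = DMSO wells and -100% = cell-free medium wells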
#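 IDH1KD HT-1080 cells, 750/well, RPMI + 5% FBS; compound pinned after 2 h settling; 48 h, 37 °C; CellTiter-Glo luminescence; % activity normalised to DMSO and no-cell wells; curves fitted, classed by r2 and efficacy.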
# KB-3-1 cytotox = kills parental KB-3-1 adenocarcinoma cells. AID 1347075. 1.4% of 400,000 active. Potency, µM (series often up to 46.1 µM), actives largely listed as cytotoxic. KB-3-1 viability, CellTiter-Glo ATP luminescence, 72 h; further: nearly all actives have a fitted effect of over 60% in size
#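 Cells are dispensed, compounds pinned in, plates held at 37 °C for 72 h, then CellTiter-Glo is added and luminescence read after 10 minutes. Cell line: parental KB-3-1 in phenol-red-free DMEM, 10% FBS.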
# * marks the source's active call; other numbers are inactive results; i = inactive; ? = inconclusive; nt = not tested or not shown; [ ] = dose if it differs, or a comment. Rows were chosen to be rich in hits. Some 19% of all compounds tested hit in one or more screens of this group. The call rests on the fitted dose curve; in most records, active means well fitted curve in the direction sought with a large enough effect; inconclusive means small, poorly fitted or top-dose-only effect, or another doubt; inactive means no such curve, though single readings can be large; an effect the other way counts as inactive or inconclusive. Unless noted, on the % scale 0 is the no-effect control and ±100 the full control effect; potency means the concentration at half of the fitted maximal effect.
SMILES,KB-V1 cytotox,HT1080NT lethal,TDP1 cell noCPT,DT40 TDP1 CPT,HT1080 IDH1KD tx,KB-3-1 cytotox
Cc1ccc(-c2[nH]c(-c3ccc(C(=O)O)cc3)nc2-c2ccccc2)cc1,i,-3%,-18%,-11%,5%,i
CCc1ccc(-c2cc(C)no2)cc1S(=O)(=O)Nc1ccc(Cl)cc1,16µM*,nt,?,?,nt,?
COc1ccc(C2Nc3ccccc3C(=O)N2Cc2ccccc2)cc1COc1ccc(NC(C)=O)cc1 (centres undefined),i,nt,nt,nt,nt,i
O=C(O)c1ccccc1O,i,24%,-5%,6%,9%,i
Cc1ccsc1/C=N/NC(=O)c1nnn(-c2nonc2N)c1CN(C)c1ccccc1,i,-5%,?,?,-13%,i
CCOC(=O)C1(C)C=C(Nc2ccc(C(=O)O)cc2)C(=O)N1c1ccc(C(=O)O)cc1 (centres undefined),i,nt,4%,24%,nt,i
COCCN(CC(=O)Nc1cccc(C)c1C)C(=O)Cc1sc(C)nc1-c1ccc(F)cc1,i,-3%,-22%,0%,-1%,i
O=C1CCC2(CC1)NC(=O)N(c1ccccc1)N2,i,?,-13%,9%,8.2µM*,i
Cc1ccc(CNC(=O)c2cc(C3CC3)nc3c2cnn3C(C)C)cc1,i,4%,18µM*,?,-10%,i
COc1ccc(C(=O)OCc2ccccc2C#N)cc1S(=O)(=O)N1CCOCC1,?,-2%,-27%,2%,7%,i
CC1=C(C(=O)OC(C)C)C(c2cn(-c3ccccc3)nc2-c2cccs2)NC(=O)N1 (centres undefined),?,0%,23µM*,?,-19%,i
CCn1c(SCc2ccc(F)cc2)nnc1C1CCN(S(=O)(=O)c2ccc(OC)cc2)CC1,i,-6%,16µM*,?,-16%,i
Cc1csc(NC(=O)NCC2CCCC(CNC(=O)Nc3nc(C)cs3)C2)n1 (centres undefined),i,-25%,?,?,-29%,i
CC(C)(C)OC(=O)N1CCC(c2c(C(=O)NCC3CCN(C4CCCC4)C3)cnn2-c2ccc(F)cc2)CC1 (centres undefined),?,-8%,?,?,-17%,i
Cc1nc(-c2ccc(Cl)cc2)sc1CCNC(=O)c1ccco1,i,nt,18µM*,21µM*,nt,i
CCOc1ccccc1NC(=O)CSc1ccc(-c2ccco2)nn1,?,10%,?,?,13%,i
CN1CCN(C(=O)CCN2C(=O)/C(=C\c3ccc(Cl)cc3)SC2=S)CC1,i,3%,?,18µM*,0%,i
CCO[C@@H]1OC(C(=O)N2CCN(Cc3ccccc3)CC2)=C[C@H](c2ccc(Br)cc2)[C@H]1CCCO,?,-25%,23µM*,?,-26%,?
C[C@H]1CN=C(N(C)C)N1CCCC1CCCCC1,i,-8%,16µM*,21µM*,-5%,i
Cc1cccc(-n2cc(CN3CCCN(C=O)CC3)c(-c3cccc(F)c3)n2)c1,?,18%,?,?,-8%,i
Cn1c(=O)oc2cc(S(=O)(=O)N3CCCC(C(=O)N4CCc5ccccc5C4)C3)ccc21 (centres undefined),i,-10%,15µM*,16µM*,-2%,i
Cc1ccc(C)c(NC(=O)Cn2c(=O)n(CCC(C)C)c(=O)c3cccnc32)c1,i,nt,-15%,-9%,nt,i
Cc1occc1C(=O)NNC(=S)Nc1cccc([N+](=O)[O-])c1,i,?,23µM*,?,?,i
CCOC(=O)N1CCN(c2ccc(C(C)=O)cc2F)CC1,i,26%,-5%,-19%,11%,i
CCN(Cc1nc2cc(Cl)ccc2c(=O)[nH]1)C(=O)c1nn(C)c(=O)c2ccccc12,18µM*,-12%,?,-24%,-4%,i
SMILES,KB-V1 cytotox,HT1080NT lethal,TDP1 cell noCPT,DT40 TDP1 CPT,HT1080 IDH1KD tx,KB-3-1 cytotox
COc1cccc(-c2nnc3n(Cc4ccc(C)cc4)c(=O)c4ccccc4n23)c1O,i,nt,26µM*,?,nt,i
COc1ccc(C(C(=O)NCC2CCCO2)N(C(=O)CNC(=O)c2ccco2)c2cc(C)ccc2C)cc1OC (centres undefined),i,1%,-3%,0%,0%,i
COc1cc(/C=C2/SC(=S)N(Cc3ccccc3)C2=O)ccc1OS(C)(=O)=O,?,-4%,?,?,-3%,?
Nc1nc2c(c(=O)[nH]1)C(c1ccccc1)C1=C(N2)c2ccccc2C1=O (centres undefined),i,-6%,-18%,-21%,0%,i
COc1ccc(NC(=O)C2CCCN(S(=O)(=O)c3cccs3)C2)cc1OC (centres undefined),i,-4%,?,?,0%,i
CC(=O)c1cnn(-c2c(Cl)cc(Cl)cc2Cl)c1C,?,-4%,18µM*,16µM*,-3%,i
Cc1c(C(=O)N2CCCCCC2)c(S(=O)(=O)Nc2cccc(F)c2)c(C)n1C,i,-1%,3%,-6%,0%,i
Cc1cccc(-n2c(=O)c3c(c4cc(C)ccc4n3C)n(CC(=O)Nc3ccc(C)cc3C)c2=O)c1,i,nt,19%,1%,nt,i
CC(C)C(=O)NC(Nc1cccc([N+](=O)[O-])c1)C(Cl)(Cl)Cl (centres undefined),i,1%,?,?,-8%,i
CCC(=O)N1CCCC(C(=O)c2ccc(-c3ccccc3)cc2)C1 (centres undefined),i,-3%,?,?,-29%,?
CC1(Cc2ccccc2C#N)C(=O)Nc2cc(-c3ccccc3Cl)ccc21 (centres undefined),i,?,?,23µM*,?,?
O=C(CC[C@H]1O[C@@H](n2ccc(=O)[nH]c2=O)[C@H](O)[C@@H]1O)NCCc1c[nH]c2ccccc12,i,25%,9%,0%,18%,i
COc1ccc(NC(=O)c2cccc(Cn3cc(Br)c([N+](=O)[O-])n3)c2)c(C)c1,?,25%,18µM*,?,11%,i
CCCCC1=CC2=C(c3ccco3)C(=O)C(C)(OC(=O)c3ccc(OC)cc3)C(=O)C2=CN1Cc1ccccc1 (centres undefined),i,6%,4.6µM*,5.2µM*,6%,i
COc1ccc(/C=N\NC(=O)c2ccccc2F)cc1COc1ccc(F)cc1,i,-17%,?,?,-14%,i
Cc1ccc(C(C(=O)NCc2ccco2)N(C(=O)CNC(=O)c2cccs2)c2ccc(C)cc2C)cc1 (centres undefined),i,-16%,6.5µM*,29µM*,-28%,i
